# Compound activity: PubChem, National Center for Advancing Translational Sciences (NCATS)
# The list is not random: actives were taken first. Their share in the collection is about 12%.
# Pf growth 96h – inhibits malaria parasite growth, 96 h. AID 504834. Potency, µM (top dose mostly 28.7 µM), without a hit: at the top dose activity change, negative = inhibition, actives largely listed as inhibitors. 6.9% of 320,000 active. P. falciparum luciferase reporter growth, 96 h; also: % is scaled to controls: 0 for no effect and ±100 for the full control effect
#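 Erythrocytes infected with luciferase-expressing P. falciparum were dispensed at 2% hematocrit and 0.05% parasitemia (final), then incubated with compounds 96 hours at 37 C in 5% CO2. Luminescence after detection reagent addition reported growth.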
# Pf growth 48h – P. falciparum growth inhibition at 48 hours (one generation); Potency, µM (highest dose often 28.7 µM), inactives show top-dose activity change, negative = inhibition, most hits filed as inhibitors; P. falciparum luciferase growth in erythrocytes, 48 h; 5.9% of 310,000 active; AID 504832; also: % is scaled to controls: 0 for no effect and ±100 for the full control effect
#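 Read-out is firefly luciferase luminescence from an integrated reporter in P. falciparum, so falling signal marks reduced parasite growth. Infected erythrocytes were at 2% hematocrit and 0.1% parasitemia (final) in Albumax-supplemented RPMI 1640.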
# SARS PLP yeast – inhibitors of SARS-CoV papain-like protease in yeast | Potency, µM (top dose mostly 32.9 µM), for inactives: top-dose activity, positive = growth rescue, actives largely listed as activators | S. cerevisiae expressing SARS-CoV PLpro, growth rescue | 0.19% of 330,000 active; calls by dose curve; also: 0% is about no effect; nearly all actives have a fitted effect of over 55% in size
# Sm TGR block – blocks Schistosoma mansoni thioredoxin glutathione reductase. Q962Y6. purified TGR, DTNB reduction, TNB absorbance 405 nm. Potency, µM (titrated, usually from 114 µM), for the others: at the highest dose activity change, negative = inhibition, usual class: inhibitors. 3% of 360,000 active. AID 485364; also: % is scaled to controls: 0 for no effect and ±100 for the full control effect; nearly all actives have a fitted effect of over 60% in size
#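 TGR 20 nM + NADPH 100 uM (dispensed conc.), cpd preinc 15 min RT; start with NADPH (500 uM addition) then DTNB (15 mM addition). Kinetic TNB absorbance, 405 nm filter. Four-parameter Hill fit across titration.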
# * = called active by the depositor; i = inactive; ? = inconclusive; . = not tested or not shown; [ ] = remark or other dose. Unless noted, calls follow the shape of the dose curve; as a rule, active = well fitted curve in the direction sought with a large enough effect; inconclusive = small, poorly fitted or top-dose-only effect, or another doubt; inactive = no such curve, though single readings can be large; an effect the other way counts as inactive or inconclusive. Potency is read from the fitted curve at half-maximal effect.
SMILES,Pf growth 96h,Pf growth 48h,SARS PLP yeast,Sm TGR block
COc1cc2ncnc(NCc3ccc(Cl)cc3)c2cc1OC,-12%,?,-1%,.
Cn1c(SCC(=O)N2CCCC2)nc2cccnc21,?,-19%,1%,40µM*
COc1ccccc1CNc1cc(-c2ccccc2)ccc1OC,9.3µM*,?,-3%,-10%
O=C1NC2(CCCCC2)C(=O)N1c1ccc(Cl)cc1,4.7µM*,15%,-3%,0%
CCc1ccc(-c2cc(C)no2)cc1S(=O)(=O)N1CCN(c2ccc(F)cc2)CC1,?,13µM*,2%,-9%
Cc1[nH]n(-c2cccc([N+](=O)[O-])c2)c(=O)c1-c1ccccc1,13µM*,?,-3%,4%
COc1ccc(C(C)=O)cc1COc1cccnc1[N+](=O)[O-],1%,-5%,0%,?
CCc1ccccc1N(C)C(=O)Cn1cnc2sc(C)c(S(=O)(=O)N3CCC(C)CC3)c2c1=O,.,.,.,9%
COC(=O)C1=C(CSc2nc3c(cc2C#N)CN(C)CC3)OC(N)=C(C#N)C1c1ccc(F)cc1 (stereo not drawn),?,9.3µM*,-14%,?
CCOC(=O)C1CCN(C2=C(NS(=O)(=O)c3ccc(Br)cc3)C(=O)c3ccccc3C2=O)CC1,?,?,-3%,-25%
CC1(C)OC2CC3C4CC(F)C5=CC(=O)C=CC5(C)C4(F)C(O)CC3(C)C2(C(=O)CO)O1 (stereo not drawn),5.9µM*,?,0%,18%
O=C(/C=C/c1c(F)cccc1Cl)Nc1ncccn1,?,204%,-36%,-9%
CCC1CN(S(=O)(=O)c2cc(-c3onc(C)c3C)ccc2C)c2cc(Cl)ccc2O1 (stereo not drawn),.,.,.,6%
Cc1ccc(C)c(CN2CCSCC2)c1,3%,?,3%,2%
COc1cccc(C(=O)NCCCNC(=O)c2ccccn2)c1,4.7µM*,9%,-2%,1%
CCOC(=O)C(N)CSC1CC(=O)N(c2ccc(OC)cc2)C1=O (stereo not drawn),129%,-24%,23%,32µM*
COc1ccc(-c2cc(C(F)(F)F)nc(NCc3cccs3)n2)cc1,?,?,2%,-16%
CCOc1ccc(-n2c(=O)c3c(C)c(C)sc3n(Cc3ccccc3C)c2=O)cc1,.,.,.,-1%
CC(=O)Nc1ccc(C2=NN(C)C(=NCc3ccccc3)SC2)cc1,12µM*,?,1%,5%
CCN(CC(=O)NCc1cccs1)S(=O)(=O)c1cccc(Br)c1,-49%,?,4%,0%
COC(=O)c1cn(NC(=O)c2ccc(OC)c(OC)c2)c(=O)c2ccccc12,13µM*,?,9%,-6%
Cc1ccc(Oc2nc(CN3CCOCC3)nc3sc4c(c23)CCC(C)C4)cc1C (stereo not drawn),?,12µM*,-89%,-14%
CON(C)C(=O)CC(CNC(=O)OC(C)(C)C)c1ccc(Cl)cc1 (stereo not drawn),.,.,0%,.
S=C(NCc1ccccc1)NCc1cccc(CNC(=S)NCc2ccccc2)c1,0%,-11%,?,7%
Oc1cc(-c2ccccc2)c2ccccc2c1,12µM*,?,-59%,-19%
SMILES,Pf growth 96h,Pf growth 48h,SARS PLP yeast,Sm TGR block
Nc1nc(Sc2ccc([N+](=O)[O-])cc2[N+](=O)[O-])n[nH]1,?,?,-1%,32µM*
O=[N+]([O-])c1cccnc1SCc1c(F)cccc1Cl,?,13µM*,-2%,-6%
O=C(CSc1nc2ccccc2o1)Nc1cc(C(F)(F)F)ccc1N1CCOCC1,.,12µM*,-13%,6%
CCN(c1ccc(C)cc1C)S(=O)(=O)c1nnc(NC(=O)C(C)(C)C)s1,?,10µM*,0%,-15%
CCN1CCN(C(=O)c2cc(-c3ccco3)nc3ccccc23)CC1,14%,0%,-4%,28µM*
Cc1ccc(-n2nc3c(=O)n(CC(=O)NCc4ccc(C)o4)nc(C)c3c2C)cc1,?,15%,3%,?
O=C1CCCC(O)=C1C1C2=C(CCCC2=O)OC2=C1C(=O)CCC2,30%,-1%,1%,-6%[57.1 µM]
COc1ccc(-c2cn3c(n2)sc2cc(C(=O)NC4CCCCC4)ccc23)cc1,.,.,.,7%
Cc1ccc(/C=C/S(=O)(=O)NCc2ccc(F)cc2)cc1,?,10µM*,-1%,0%
COc1ccc(C(C)=O)cc1CSc1nnc(Nc2c(C)cccc2C)s1,9.3µM*,?,21%,-13%
CC(=O)c1c(C)oc2c1cc(NS(=O)(=O)c1ccc(Cl)c(C)c1)c1ccccc12,.,.,.,1%
COc1cc2c(cc1OC)-c1c(OC)c(OC)cc3c1[C@H](C2)[N+](C)(C)CC3,0.37µM*,?,21%,-12%
COCCn1c(SCC(=O)Nc2ccc(Cl)c(S(=O)(=O)N(C)C)c2)nc2ccccc21,.,12µM*,1%,-8%
CN1CCN(S(=O)(=O)c2cccc(C(=O)N3CCN(c4ccccc4F)CC3)c2)CC1,-24%,-25%,3%,-6%
COc1ccc(N2CCCn3c2nc2c3c(=O)n(Cc3ccc(C)cc3)c(=O)n2C)c(OC)c1,0%,9.3µM*,-1%,7%
O=C(/C=C/c1ccc(Cl)cc1)NC(=S)Nc1ccc(N2CCOCC2)c(Cl)c1,10µM*,0%,15%,-3%
Cc1cccc(NC(=O)Cn2nc(-c3ccco3)ccc2=O)c1C,60%,-4%,5%,32µM*
CCOc1ccc(CCNC(=O)c2ccc(CNS(=O)(=O)c3ccccc3)cc2)cc1OCC,8.3µM*,?,6%,-13%
COc1ccc(NC(=O)C(Sc2ccccc2)c2ccccc2)c(OC)c1 (stereo not drawn),2.6µM*,-24%,3%,-14%
COc1cc(C(=O)Nc2ccc(OCc3cc(=O)n4cccc(C)c4n3)cc2)cc(OC)c1OC,.,.,.,2%
COc1ccc(-c2cn(-c3ccc(C)c(C)c3)c(=S)[nH]2)cc1OC,2%,13µM*,-1%,?
CCOc1ccc(-n2c(SCC(=O)Nc3ccc4c(c3)OCCO4)nc3c([nH]c4ccccc43)c2=O)cc1,.,.,.,3%
COc1ccc(CN(C)C(=O)C2CC(=O)N(c3ccc4c(c3)OCCO4)C2)c(OC)c1 (stereo not drawn),6.6µM*,?,1%,3%
Cc1ccc2oc(=O)n(CCOc3ccccc3C)c2c1,9%,2.6µM*,1%,3%
Cc1cc(C)c(NC(=O)CSc2nc3c([nH]c4ccccc43)c(=O)n2C)c(C)c1,.,.,.,4%
SMILES,Pf growth 96h,Pf growth 48h,SARS PLP yeast,Sm TGR block
COC(=O)c1ccc(OCC2c3cc(OC)c(OC)cc3CCN2C(=O)Cc2ccccc2)cc1 (stereo not drawn),.,.,.,1%
COc1ccc(CNC(=O)CCSCc2ccccc2C)cc1,3.3µM*,25%,0%,4%
Cc1cc2cc(CNC(=O)c3ccc(S(=O)(=O)N(C)C)cc3)ccc2n1C,?,?,3%,2%
CC1CCCN(C(=O)c2nn(C)c3c2CS(=O)(=O)c2ccccc2-3)C1 (stereo not drawn),1%,17%,0%,4%
Cc1ccc(NC(=O)C2CCC(=O)N2)cc1C (stereo not drawn),?,-14%,-8%,-10%
CCCCNC(=O)[C@@H]1CSC2c3ccccc3C(=O)N21 (stereo partly drawn),27%,-1%,-1%,31%
